66 compounds from ChEMBL document CHEMBL4513216, “Probing the Open Global Health Chemical Diversity Library for Multistage-Active Starting Points for Next-Generation Antimalarials” (ACS Infect Dis, 2020) can be followed below.

Out of some 68,000 compounds screened, about 2,700 (4%) showed an effect of 50% or more. For the sample, strong results were picked, then their nearest neighbours and some compounds at random.

This experiment deals with Plasmodium berghei. Nature of the experiment: Screen against P. berghei liver stage (PbLuc), transformed with Luciferase, at 2uM. The experiment is classed as functional, HepG2. The settings on record: tested at 2 uM.
With `CCC(=O)Nc1ccc2c(c1)C1(CCOCC1)CN2CCF`, the INHIBITION was -24.5%.

For `OC(COCc1ccccc1)CSc1nnc2ccccn12` (stereo unspecified), the INHIBITION is reported as 2.9%.

For the compound `COc1ncccc1CNCc1c(C(C)C)nn(C)c1N(C)C`, the INHIBITION is listed as 43.28%.

On to `CCN(Cc1ccncc1)C1CCCN(Cc2ccc(F)cc2Cl)C1` (stereo unspecified), for which the INHIBITION turned out to be 32.26%.

`Cn1cnc2c(N3CCCC3)nc(C3CCN(CC4CC4)CC3)cc21`: the INHIBITION was 25.94%.

As to `CC(C)c1nn(C)c(N(C)C)c1CNCc1ccc(N(C)C)nc1`, the INHIBITION was -4.43%.

`CSCCC(NC(N)=O)C(=O)NCc1c(C)nn(-c2ccccc2)c1C` (stereo unspecified): the INHIBITION is listed as -58.01%.

Turning to `CCc1cc(CNC(=O)N2Cc3ccccc3N(C)CC2C)on1` (stereo unspecified), the INHIBITION turned out to be 61.01%.

In the case of `CC(C(=O)N1CCC(Nc2cccnn2)CC1)n1ccnc1` (stereo unspecified), the INHIBITION is listed as -12.48%.

For `CCC(Nc1cccc(OC)c1)C(=O)NCc1ccc2c(c1)OCO2` (stereo unspecified), the INHIBITION was 11.6%.

With `CCc1nc2n(n1)CC(NCc1nc(-c3cccnc3)no1)CC2` (stereo unspecified), the INHIBITION was 41.71%.

Regarding `c1cc(CN2CCOCC3(C2)CN(Cc2nccs2)CCO3)ccn1` (stereo unspecified), the INHIBITION is 24.93%.

As to `CN(CCn1cccn1)S(=O)(=O)c1cccc(F)c1C#N`, the INHIBITION is listed as -2.19%.

Consider `COC(=O)c1cccc(C(=O)NCc2ccco2)n1`, for which the INHIBITION amounted to -15.05%.

Take `Cc1cnc(C(C)(C)NC(=O)NCc2ccc(C#N)cc2F)s1`: the INHIBITION is 16.79%.

`Cc1cc(C)c(OCC(=O)NS(=O)(=O)c2cccnc2)c(C)c1`: the INHIBITION came out at -76.17%.

For `COc1ccc2[nH]cc(-c3ccnc(NC4CCCC4)n3)c2c1`, the INHIBITION is -4.95%.

For the compound `COCCN1C(=O)CCC12CCC(NCc1nccs1)CC2` (stereo unspecified), the INHIBITION amounted to 75.66%.

As to `CC(C)c1cc(N[C@@H](CO)C(N)=O)n2nccc2n1`, the INHIBITION was found to be 50.42%.

`COc1ccc(C(=O)N2C[C@@H](C(=O)O)[C@H](c3ccccc3C)C2)c(O)c1`: the INHIBITION is -43.72%.

Consider `N[C@@H]1CC[C@H](C(=O)NCCc2nc(-c3ccccc3)cs2)C1`, for which the INHIBITION turned out to be 60.18%.

On to `Cc1ccc(CC(=O)N2CCOCC2c2ncon2)cc1` (stereo unspecified), for which the INHIBITION was determined as 54.99%.

On to `Cc1nc(CN2CCO[C@H]3[C@@H](Oc4ccccn4)CC[C@@H]32)cs1`, for which the INHIBITION worked out at 27.9%.

Consider `Nc1cc2c(nn1)CCN(C(=O)CCCC1CCCCC1)C2`, for which the INHIBITION was -33.92%.

On to `Cc1nn(C)c2c(=O)n(C)c(NCC3CCCO3)nc12` (stereo unspecified), for which the INHIBITION was found to be 37.45%.

With `COCc1noc(CN2CC(Cc3ccccc3)CC2=O)n1` (stereo unspecified), the INHIBITION is given as 14.12%.

`Cc1cccc(CN2CC[C@H]3[C@H]2CCN3Cc2cnn(C)c2)n1`: the INHIBITION was 46.68%.

Take `Cc1ccc(-c2ccc(Cl)nn2)cc1S(=O)(=O)N1CCOCC1`: the INHIBITION turned out to be 4.88%.

With `Cc1cnc(CN(C)CC2CCCN2c2cccnn2)cn1` (stereo unspecified), the INHIBITION was 47.72%.

For the compound `O=C(NCC1CC1)C1CN(C(=O)c2cccs2)CC12CCOCC2` (stereo unspecified), the INHIBITION is listed as -4.92%.

Turning to `Cn1ccnc1C(=O)N1CCOC(Cc2ccc(Cl)cc2)C1` (stereo unspecified), the INHIBITION came to 43.23%.

For the compound `CCCn1cc(NC2CCSCC2)cn1`, the INHIBITION is recorded as 46.58%.

In the case of `CCN1CCCC(O)(CNCc2ccccn2)C1` (stereo unspecified), the INHIBITION was -36.39%.

`CCn1c(CC2CCN(C(=O)c3cc(CC(C)C)on3)CC2)n[nH]c1=O`: the INHIBITION was 55.25%.

Take `Cc1nccc([C@@H]2C[C@@H]3CCN(S(C)(=O)=O)C[C@H]3O2)n1`: the INHIBITION is recorded as 26.65%.

Regarding `Cc1ccc(Oc2ncccc2C(=O)O)c(C)c1`, the INHIBITION was found to be 50.61%.

Turning to `CCn1cc(NC(=O)C2CCN(CC(=O)NC(C)(C)CC)CC2)cn1`, the INHIBITION was found to be 7.13%.

Take `Cc1ccsc1CNC(=O)CSc1nnc[nH]1`: the INHIBITION was 5.98%.

For `COc1cccc(CN(C)Cc2ccc(C#N)cc2)c1OC`, the INHIBITION is given as 10.52%.

Turning to `CCn1cc(N)c(-c2nnc3n2CCCC3)n1`, the INHIBITION is -37.89%.

On to `c1ccc2oc(CCCN3CCOC(Cn4cccn4)C3)nc2c1` (stereo unspecified), for which the INHIBITION is listed as 14.11%.

Turning to `Cn1cnnc1C1CCN(C(=O)Cc2ccc3c(c2)OCCO3)CC1`, the INHIBITION is 5.14%.

Regarding `Cc1nc(CNCC2CCCN2c2cccnn2)no1` (stereo unspecified), the INHIBITION is given as -12.31%.

On to `CN(C(=O)c1cc(F)ccc1F)[C@@H]1CC[C@@H](O)[C@@H]1O`, for which the INHIBITION is recorded as 41.21%.

As for `CN1CCOC(CNC(=O)COc2ccc(F)cc2F)C1` (stereo unspecified), the INHIBITION is listed as -7.88%.

As for `N#Cc1ccc(C(=O)N2CCc3c(COCC4CC4)cncc3C2)cc1`, the INHIBITION was -20.87%.

Turning to `CC(C)N(C)S(=O)(=O)N1CCCC1C(=O)N1CCSCC1` (stereo unspecified), the INHIBITION amounted to -36.67%.

On to `Cc1ccc(C(C)NCc2cn(CCC(N)=O)c3ccccc23)cc1C` (stereo unspecified), for which the INHIBITION came out at 61.63%.

Take `CC(C)(C)n1nnnc1CN(Cc1ccccc1)Cc1ccc(Cl)cc1`: the INHIBITION was 8.33%.

`CC(C)COC1CC2(CCN(C(=O)Cc3ccccn3)CC2)C1`: the INHIBITION stood at -9.07%.

For `Cc1cc(C(=O)O)c2c(Br)cccc2n1`, the INHIBITION turned out to be -34.12%.

`CCCc1cc(NCCCC2CCOC2)n2nccc2n1` (stereo unspecified): the INHIBITION came to 26.35%.

In the case of `COc1cccc(C(=O)NCCCN2CCc3ccccc3C2)c1OC`, the INHIBITION stood at 51.32%.

As to `Cn1nc(C2CCCC2)c(-c2ccc3c(c2)OCO3)c1N`, the INHIBITION was determined as 53.33%.

Take `CCn1c(CC2CCN(S(=O)(=O)Cc3ccccc3)CC2)nn(C)c1=O`: the INHIBITION is 22.09%.

In the case of `Cc1occc1-c1nc(NC2CCCC2)ncc1-c1ccccn1`, the INHIBITION is recorded as 11.97%.

Take `Cc1ccc(N2CCN(C3CCc4ccccc4C3)CC2)nn1` (stereo unspecified): the INHIBITION was 30.66%.

Regarding `COc1ncccc1CNC(=O)c1ccco1`, the INHIBITION is listed as 51.46%.

Regarding `O=c1cc(C2CCNCC2)nc(CCc2ccccn2)[nH]1`, the INHIBITION stood at 15.92%.

In the case of `CN(CCO)CC1COCCN1C(=O)C1CCCCC1` (stereo unspecified), the INHIBITION is given as -23.4%.

Regarding `COc1ccc(Cl)cc1NCC(=O)NCCNc1cnccn1`, the INHIBITION is given as 55.7%.

As for `O=C(NC1CC1)C1CN(c2nc3ccccc3s2)CCN1` (stereo unspecified), the INHIBITION is -17.07%.

As to `O=C(Cc1ccc2c(c1)OCC2)Nc1nc[nH]n1`, the INHIBITION is on record as 8.14%.

For the compound `COCCN1C(=O)CCC12CCC(NCc1ccc(OC)cc1)CC2` (stereo unspecified), the INHIBITION was determined as 25.43%.

For `Cc1cnn(CCNCc2c(C)nn(C)c2Cl)c1`, the INHIBITION is 56.15%.

On to `O=C(c1cc(=O)n(-c2ccccc2)[nH]1)N1CCOCC(O)C1` (stereo unspecified), for which the INHIBITION was 4.12%.
